From PubChem BioAssay AID648 (SRMLSC, 2007) come the findings set out here.

One may read the viability as a read-out of living cells in per cent, often relative to untreated cells.

Structures are written as SMILES. The whole screen tested about 86,000 compounds, of which about 920 (1.1%) were called active. For the sample, actives were picked, then their nearest neighbours and some compounds at random. A number with no mark means an inactive call.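 How the source made its calls: active means viability at or below 30%; inactive means viability above 30%.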

The assay can be described thus: inhibitors of HUVEC proliferation, primary screen, cell-based, 384-well (AID 648).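 Further: 100% = median luminescence of DMSO-only cell control wells on each plate.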 The following applies: CellTiter-Glo luminescence, 72 h, active compounds read low, screened at 10 µM (by protocol). Background: In ATP-based viability assays light output follows the ATP content of the culture.
With `Cc1cccc2nc(CSc3nc4[nH]ncc4c(=O)n3-c3cccc(Cl)c3)cc(=O)n12`, the viability is 76.9%.

As to `CC(=O)c1cccc(NC(=O)Nc2ccc(C)cc2)c1`, the viability is 90%.

For `O=C(C(NS(=O)(=O)c1cccc2nsnc12)c1ccccc1)N1CCN(c2ccccc2)CC1` (centres undefined), the viability was 101%.

For `FC(F)(F)c1nnc2ccc(N3CCN(c4ccccc4)CC3)nn12`, the viability was 85.4%.

Consider `CCNS(=O)(=O)c1ccc(NC(=O)Nc2cccc(C(F)(F)F)c2)cc1`, for which the viability is 29.7% (active).

Turning to `CCC1(C)Cc2c(sc3nc4n(c(=O)c23)CCCS4)CO1` (centres undefined), the viability was 101%.

As to `COC(=O)C(C(=O)Nc1cccc(C)n1)C1CCCCCC1` (centres undefined), the viability was 88.7%.

Regarding `CC(C)c1ccc(OCC(O)Cn2cnc3ccccc32)cc1` (centres undefined), the viability was 84.8%.

As to `Cc1ccc(OCC(=O)N/N=C\c2ccco2)c(C)c1`, the viability was 93%.

On to `CC1CCC(N2CC(=O)N(Cc3ccc4c(c3)OCO4)C(c3ccc(F)cc3)C2=O)CC1` (centres undefined), for which the viability was 104%.

As for `COc1ccc(NC(=O)/C(Cl)=C(/Cl)S(=O)Cc2ccc(C)cc2)cn1` (centres undefined), the viability was 1.52% (active).

Take `COc1ccccc1N1CCN(C(=O)CN(Cc2ccc(Cl)cc2)S(C)(=O)=O)CC1`: the viability was 109%.

As for `O=C1CCCc2c1[nH]c1ccc(Br)cc21`, the viability was 16.3% (active).

In the case of `O=[n+]1c2c(n([O-])c3cc(Br)ccc31)CCC2`, the viability was 94.2%.

On to `OC(CN=c1sc2ccccc2n1CC(O)COc1ccccc1)COc1ccccc1` (centres undefined), for which the viability was 28.9% (active).

Take `CCOc1ccc(Nc2oc(Cc3ccccc3)nc2C#N)cc1`: the viability was 104%.

Turning to `Cc1ccc(-c2noc(CC(c3ccccc3)c3ccccc3)n2)cc1`, the viability was 135%.

As for `CCCCCN1CC(O)=C(c2nc(-c3ccc(Cl)cc3)cs2)C1=N`, the viability was 102%.

As to `CCn1c(SCC(=O)Nc2ccc(S(=O)(=O)Nc3onc(C)c3C)cc2)nnc1-c1ccccc1`, the viability was 89.5%.

With `CN(Cc1ccccc1)C(=O)COc1ccccc1`, the viability is 98.7%.

Consider `COc1cc(/C=C(\C#N)c2nc3c(s2)CC(C)CC3)ccc1O` (centres undefined), for which the viability is 83.7%.

With `Cc1c(C=O)c2ccccn2c1C(=O)c1ccncc1`, the viability is 97%.

In the case of `COc1ccc(-c2n[nH]c(C)c2-c2ccc(OC)c(OC)c2)c(O)c1`, the viability was 48.7%.

On to `Cc1nc(NC(=O)CN(C)S(=O)(=O)c2ccc(Cl)cc2)sc1C`, for which the viability was 101%.

On to `CN1CCN(CC(=O)Nc2sc3c(c2C#N)CCC(C(C)(C)C)C3)CC1` (centres undefined), for which the viability was 2.13% (active).

Take `CC(Nc1nc(N2CCCC2)nc2ccccc12)c1ccccc1` (centres undefined): the viability was 4.14% (active).

As to `Cc1cc(N2CCN(S(=O)(=O)c3ccc(C)c(C)c3)CC2)c2ccccc2n1`, the viability is 81.6%.

With `CCCCCCc1cc2cc(-c3nnc(-c4cccc(OC)c4)o3)c(=O)oc2cc1O`, the viability was 31.1%.

Turning to `O=C(NCCN1CCOCC1)c1c(F)c(F)c(F)c(F)c1F`, the viability is 94.7%.

On to `CC1(C)NC(=O)N(CCCCSc2ccc(Cl)cc2)C1=O`, for which the viability is 97.1%.

Turning to `CCn1c(CNC(=O)c2ccccc2)nnc1SCC(=O)N1CCN(c2ccccc2)CC1`, the viability was 98.7%.

On to `CCN(CC)CCCNC(=O)CCc1ccccc1`, for which the viability is 103%.

`C=C(C)COc1ccc(-c2n[nH]c(C)c2-c2ccccc2OC)c(O)c1`: the viability is 23.9% (active).

For the compound `Cc1cc(C)n(-c2nc(SCC(=O)N3CCCC3)c3c4c(sc3n2)CCCC4)n1`, the viability was 16.2% (active).

Consider `Cc1ccc(C(=O)NCC2CCCO2)o1` (centres undefined), for which the viability was 106%.

`O=C(Nc1ccc2oc(-c3ccc4ccccc4c3)nc2c1)c1cccs1`: the viability was 22% (active).

For the compound `C/C(=N\NC(=O)c1nc(C)cc(C)n1)c1ccccc1`, the viability is 93.6%.

On to `COc1ccc(-c2cn(-c3ccc(C)cc3)c(=O)n2CC(=O)Nc2ccc(OC)c(OC)c2)cc1`, for which the viability is 92.4%.

In the case of `COc1ccccc1/C=C/C1=NC(=C\N(C)C)/C(=O)O1`, the viability was 90.8%.

Turning to `O=C(O)CCC(=O)NCc1ccc2[nH]c3c(c2c1)CCCC3`, the viability was 98.8%.

Consider `c1ccc(-n2nc3ccccc3n2)cc1`, for which the viability is 94.1%.

Turning to `COC(=O)c1c(C)c(C)nc(N)c1C#N`, the viability was 104%.

On to `Cc1ccc(CN(C(=O)c2sc3ccccc3c2Cl)C2CCS(=O)(=O)C2)cc1` (centres undefined), for which the viability was 80.5%.

Turning to `C=C(C)COc1ccc(-c2n[nH]c(C)c2-c2ccccc2)c(O)c1`, the viability was 54%.

Regarding `COc1ccc(N(CC(=O)NC2CCCCC2)S(=O)(=O)c2c(C)[nH]c(=O)[nH]c2=O)cc1`, the viability is 96.7%.

On to `COc1ccc(-n2c(SCC(=O)Nc3sc4c(c3C#N)CCCC4)nnc2-c2ccc(O)cc2)cc1`, for which the viability is 3.66% (active).

With `COc1ccc(-c2nnc(SCc3cccnc3)o2)cc1`, the viability is 104%.

In the case of `CC(C)(O)C(=O)NN(C(=O)c1ccccc1)c1cccc(Br)c1`, the viability is 109%.

Consider `CC(C)(C)C1CCc2c(sc3nc(SCC(N)=O)nc(N)c23)C1` (centres undefined), for which the viability is 48.8%.

For `COc1ccc([N+](=O)[O-])cc1C1NN=C(c2cccc3ccccc23)S1` (centres undefined), the viability is 81.9%.

Turning to `CCCCOC(=O)Cn1c(=N)n(CCN(CC)CC)c2ccccc21`, the viability is 104%.

Regarding `O=C(CSCc1c(F)cccc1Cl)NCC1CCCO1` (centres undefined), the viability was 101%.

Regarding `Nc1c(C(=O)NCc2ccccc2)sc2nc3c(cc12)C(=O)CCC3`, the viability is 84.8%.

For the compound `O=C(COc1ccc(S(=O)(=O)NCc2ccccc2)cc1)N1CCOCC1`, the viability is 98.2%.

In the case of `Cn1c(N)c(C(=O)COC(=O)C23CC4CC(CC(C4)C2)C3)c(=O)n(C)c1=O`, the viability is 99.2%.

In the case of `C=CCn1c(N)c(S(=O)(=O)c2cccs2)c2nc3ccccc3nc21`, the viability was 107%.

On to `CCN1CCN(C(c2cccnc2)c2cc(Cl)c3cccnc3c2O)CC1` (centres undefined), for which the viability was 74.6%.

As for `O=C(NC1CCCCC1)c1ccc(CNc2c(N3CCOCC3)c(=O)c2=O)cc1`, the viability was 105%.

Take `N#CCSc1nc2ccc(N3CCOCC3)cc2c(=O)n1CCc1ccccc1`: the viability was 90.5%.

`COC(=O)c1ccc(CSc2nnc(NC(C)C)s2)cc1`: the viability is 96.9%.

For the compound `Cc1coc2c(O)cc3c(c12)OC1(N2CCCCC2)C(=O)NCCCC31` (centres undefined), the viability is 6.44% (active).

With `N#Cc1c(NC(=O)CSc2nc3ccccc3c(=O)n2Cc2ccco2)sc2c1CCCC2`, the viability is 58.5%.

Regarding `Cc1ccc(NC(=O)CCN2CCc3ccccc3C2)cc1`, the viability was 103%.

On to `CN(C)CCNC(CC(=O)Nc1ccc(Cl)c(Cl)c1)C(=O)O` (centres undefined), for which the viability was 93.2%.

In the case of `C=CCn1c(N)c(C(=O)OCC(C)C)c2nc3ccccc3nc21`, the viability is 66.4%.

`O=S(=O)(NCC1OCCc2ccccc21)c1ccccc1` (centres undefined): the viability is 104%.

Regarding `Cc1ccc(C)c(NC2=NCC(=O)N2c2ccc3c(c2)OCCO3)c1`, the viability was 103%.

Consider `CC(C)c1cc(C(=O)O)n[nH]1`, for which the viability is 90.3%.

Consider `COc1ccc(-c2nnco2)cc1OC`, for which the viability is 102%.

In the case of `CCC1(C)Cc2c(sc3[nH]c(=S)n(Cc4ccccc4)c(=O)c23)CO1` (centres undefined), the viability was 7% (active).

As to `OCCNc1nc2ccccc2n1-c1ncnc2sc3c(c12)CCC3`, the viability was 4.2% (active).

For `CCN1CCc2c(C#N)c(NCc3ccccc3)nc(NCCO)c2C1`, the viability was 79.7%.

Consider `CC(C)c1ccc(-c2noc(C3CCCN(S(C)(=O)=O)C3)n2)cc1` (centres undefined), for which the viability was 82.4%.

As for `CCc1nnc(NC(=O)CSc2nc3ccccc3c(=O)n2CCCOC)s1`, the viability was 90.7%.

For the compound `CCc1c(O)nc(SCC(=O)Nc2ccccc2)n(C(C)CC)c1=O` (centres undefined), the viability is 96.5%.

Regarding `CCN(CC)CCn1c2ccc(Cl)cc2c2nc(C)sc21`, the viability is 87.5%.

Turning to `CCNS(=O)(=O)c1ccc(NC(=O)Nc2cccc(OC)c2)cc1`, the viability is 72.2%.

As to `CCOC(=O)c1cc2c(ccn2C)n1CC(=O)N1CCC(C)CC1`, the viability was 93.4%.

In the case of `Cc1cc(-n2nc(C)cc2C)n2nc(C)c(-c3ccccc3)c2n1`, the viability is 106%.

With `Cc1cccc(NC(=O)N(Cc2cc3cc(C)cc(C)c3[nH]c2=O)CC2COCCO2)c1` (centres undefined), the viability was 77.6%.

As to `Cc1cccc(N2C(=O)c3cccnc3C2=O)c1`, the viability is 95.8%.

Take `CC(C)(C)c1cc(=O)n2c(nc3ccccc32)[nH]1`: the viability is 103%.

Take `COC(=O)c1ccccc1NC(=O)Cc1ccccc1OC`: the viability was 91.1%.

On to `C#CCNc1nc(C(C)C)nc2c1nnn2Cc1ccccc1F`, for which the viability was 127%.

Regarding `OCCN1CCOCCOCCN(CCO)CCN(CCO)CC1`, the viability is 105%.

Regarding `C=CCn1c(SCC(=O)/C(C#N)=C(\C)N)nc2sc(C)c(C)c2c1=O`, the viability is 28% (active).

Consider `Cc1ccccc1N1CCN(CCCOc2ccc3c(C)cc(=O)oc3c2)CC1`, for which the viability is 25.2% (active).

As for `CCN(c1ccccc1)S(=O)(=O)c1ccc(C(=O)Nc2nccs2)cc1`, the viability was 104%.

For the compound `Cc1cc(Br)ccc1NC(=O)C1CCCO1` (centres undefined), the viability was 90.3%.

Turning to `Fc1ccccc1/C=C1\CCCC2=C1Nc1ncnn1C2c1ccccc1F` (centres undefined), the viability is 13% (active).

Consider `CCNC(=O)NC(=O)C(C)OC(=O)c1cc(S(=O)(=O)N2CCCCCC2)ccc1OC` (centres undefined), for which the viability was 79.6%.

For `Cc1[nH]n(-c2cccc(Cl)c2)c(=O)c1-c1ccc(Cl)cc1`, the viability was 63.2%.

For `CCCC1(C(=O)OCC)NC(c2ccc(N(C)C)cc2)C2C(=O)N(c3ccc4c(c3)OCCO4)C(=O)C21` (centres undefined), the viability was 104%.

Regarding `Cc1ccc(NC(=S)NC(NC(=O)Cc2cccc3ccccc23)C(Cl)(Cl)Cl)cc1` (centres undefined), the viability was 4.6% (active).

`CCOC(=O)c1nnn(-c2nonc2-n2cccc2)c1CN1CCOCC1`: the viability is 100%.

With `C=CCn1c(N)cc(=O)nc1SCC(=O)Nc1cccc2ccccc12`, the viability is 103%.

For `COc1ccc(-c2cc(C(F)(F)F)nc(S(C)(=O)=O)n2)cc1OC`, the viability is 13.2% (active).

Regarding `COc1ccc(Nc2oc(-c3ccccc3Cl)nc2C#N)cc1`, the viability was 29.9% (active).

On to `CCSc1nnc(NC(=O)Cc2ccccc2OC)s1`, for which the viability is 93.5%.
